PubChem BioAssay (EPA / NIEHS)
Active and inactive are the calls of the source. Rule for the calls: active = hit-call score of the fitted dose curve at least 0.9, where 1 is the maximum; inactive = score below 0.9.

Tests used:
[1] = read-out: TIMP metallopeptidase inhibitor 2 (TIMP2), TIMP2 (gene 7077); experiment: BSK_KF3CT_TIMP2: BioMAP Diversity Plus: KF3CT Assay for TIMP metallopeptidase inhibitor 2 (TIMP2) Biomarker Activity (AID 2283071); conditions: primary human keratinocytes with fibroblasts; actives raise or lower the signal
How it was run: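 Co-culture of human primary keratinocytes and foreskin fibroblasts, measured 24 h after chemical dosing. TIMP-2 quantified by ELISA and fitted in both directions relative to DMSO. Cytotoxicity checked in parallel cultures by SRB total-protein staining.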

[2] = read-out: Transforming growth factor beta 1 (TGFb1), TGFB1 (gene 7040); experiment: BSK_KF3CT_TGFb1: BioMAP Diversity Plus: KF3CT Assay for Transforming growth factor beta 1 (TGFb1) Biomarker Activity (AID 2283072); conditions: primary human keratinocytes with fibroblasts; actives raise or lower the signal
How it was run: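 Human keratinocyte/foreskin fibroblast co-culture; TGF-b1 measured by ELISA 24 h after dosing, fitted bidirectionally versus DMSO. Cytotoxicity checked in parallel cultures by total protein (SRB staining, 560 nm).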

[3] = read-out: C-C motif chemokine 2 (Homo sapiens) (UniProt P13500); experiment: BSK_KF3CT_MCP1: BioMAP Diversity Plus: KF3CT Assay for Monocyte Chemoattractant Protein 1 (MCP1/CCL2) Biomarker Activity (AID 2283073); conditions: primary human keratinocytes with fibroblasts; actives raise or lower the signal
How it was run: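 Human keratinocyte–foreskin fibroblast co-culture; MCP-1 measured by ELISA 24 h after dosing. Bidirectional fit vs DMSO; cytotoxicity tracked by SRB total protein in parallel cultures.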

[4] = read-out: Matrix Metallopeptidase 9 (MMP9), MMP9 (gene 4318); experiment: BSK_KF3CT_MMP9: BioMAP Diversity Plus: KF3CT Assay for Matrix Metallopeptidase 9 (MMP9) Biomarker Activity (AID 2283074); conditions: primary human keratinocytes with fibroblasts; actives raise or lower the signal;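 for AC50: MMP9 protein level quantified by ELISA in the co-culture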
How it was run: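 Human keratinocyte/foreskin fibroblast co-culture; compound added; 24 h; MMP-9 by ELISA; bidirectional fit vs DMSO baseline.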

[5] = read-out: urokinase plasminogen activator (uPA), PLAU (gene 5328); experiment: BSK_KF3CT_uPA: BioMAP Diversity Plus: KF3CT Assay for urokinase plasminogen activator (uPA) Biomarker Activity (AID 2283075); conditions: primary human keratinocytes with fibroblasts; actives raise or lower the signal
How it was run: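 ELISA readout of uPA, analyzed for signal gain or loss relative to DMSO, from a human primary keratinocyte–foreskin fibroblast co-culture measured 24 h after chemical treatment.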

[6] = read-out: E-selectin (Homo sapiens) (UniProt P16581); experiment: BSK_LPS_Eselectin: BioMAP Diversity Plus: LPS Assay for Eselectin Biomarker Activity (AID 2283077); conditions: primary human HUVEC with PBMC; actives raise or lower the signal
How it was run: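 Human umbilical vein endothelial cells co-cultured with PBMC under LPS stimulation; cell-surface E-selectin measured by ELISA 24 h after dosing. Change in either direction versus DMSO, with SRB total-protein staining in parallel cultures for cytotoxicity.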

[7] = read-out: Interleukin-8 (IL8), CXCL8 (gene 3576); experiment: BSK_LPS_IL8: BioMAP Diversity Plus: LPS Assay for Interleukin-8 (IL8) Biomarker Activity (AID 2283078); conditions: primary human HUVEC with PBMC; actives raise or lower the signal
How it was run: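 Human umbilical vein endothelial cells co-cultured with PBMC, LPS-stimulated, exposed to compound for 24 h. IL-8 quantified by ELISA; fitted in both directions against DMSO, with SRB total-protein staining of parallel cultures for cytotoxicity.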

[8] = BSK_LPS_SRB: Viability Assessment in the BioMAP Diversity Plus: LPS Assay (AID 2283079); conditions: primary human HUVEC with PBMC;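 note: total protein by sulforhodamine B absorbance as a cytotoxicity measure; measured one day after compound addition; fitted in both directions against DMSO so loss or gain of signal counts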
How it was run: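 Co-culture of human umbilical vein endothelial cells and PBMC, read 24 h after dosing. Total protein by 0.1% SRB staining after 10% TCA fixation, absorbance at 560 nm; bidirectional fit against DMSO.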

[9] = read-out: Interleukin-1 alpha (IL1a), IL1A (gene 3552); experiment: BSK_LPS_IL1a: BioMAP Diversity Plus: LPS Assay for Interleukin-1 alpha (IL1a) Biomarker Activity (AID 2283080); conditions: primary human HUVEC with PBMC; actives raise or lower the signal
How it was run: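 Human umbilical vein endothelial cells co-cultured with PBMC and stimulated with LPS; IL-1a measured by ELISA 24 h after dosing. Bidirectional fitting against DMSO; cytotoxicity checked by SRB staining in parallel cultures.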

[10] = read-out: Monocyte Chemoattractant Protein-1 (MCP1), CCL2 (gene 6347); experiment: BSK_LPS_MCP1: BioMAP Diversity Plus: LPS Assay for Monocyte Chemoattractant Protein-1 (MCP1) Biomarker Activity (AID 2283081); conditions: primary human HUVEC with PBMC; actives raise or lower the signal;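 for AC50: secreted MCP-1 protein quantified by ELISA in culture supernatant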
How it was run: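 Human umbilical vein endothelial cells co-cultured with PBMC, LPS-stimulated; secreted MCP-1 measured by ELISA 24 h after compound addition. Bidirectional curve fitting against DMSO baseline; SRB total-protein staining in parallel cultures for cytotoxicity.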

[11] = BSK_LPS_PGE2: BioMAP Diversity Plus: LPS Assay for Prostaglandin E2 (PGE2) Biomarker Activity (AID 2283082); conditions: primary human HUVEC with PBMC; actives raise or lower the signal;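 for AC50: secreted prostaglandin E2 measured by ELISA in LPS-stimulated co-culture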
How it was run: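 HUVEC plus human PBMC co-culture stimulated with LPS; secreted PGE2 quantified by ELISA 24 h after chemical dosing. Activity fitted bidirectionally against DMSO baseline; parallel SRB staining (0.1% SRB after 10% TCA fixation, 560 nm) flags overt cytotoxicity.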

[12] = read-out: Macrophage colony-stimulating factor (MCSF), CSF1 (gene 1435); experiment: BSK_LPS_MCSF: BioMAP Diversity Plus: LPS Assay for Macrophage colony-stimulating factor (MCSF) Biomarker Activity (AID 2283083); conditions: primary human HUVEC with PBMC; actives raise or lower the signal
How it was run: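 HUVEC–PBMC co-culture, M-CSF measured by ELISA 24 h after chemical dosing. Fitted in both directions relative to DMSO as negative control; overt cytotoxicity assessed by SRB total-protein staining in parallel cultures.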

[13] = read-out: Tissue Factor, F3 (gene 2152); experiment: BSK_LPS_TissueFactor: BioMAP Diversity Plus: LPS Assay for Tissue Factor Biomarker Activity (AID 2283084); conditions: primary human HUVEC with PBMC; actives raise or lower the signal
How it was run: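 Human umbilical vein endothelial cells co-cultured with PBMC were dosed with compound. Cell-surface CD142 was measured by ELISA 24 h later. Activity was fitted bidirectionally against DMSO, with SRB total-protein staining in parallel cultures for cytotoxicity.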

[14] = read-out: Tumor necrosis factor (Homo sapiens) (UniProt P01375); experiment: BSK_LPS_TNFa: BioMAP Diversity Plus: LPS Assay for Tumour Necrosis Factor alpha (TNFa) Biomarker Activity (AID 2283085); conditions: primary human HUVEC with PBMC; actives raise or lower the signal
How it was run: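 Human umbilical vein endothelial cells co-cultured with PBMC and stimulated with LPS. TNFa was measured by ELISA 24 h after chemical dosing, fitted bidirectionally relative to DMSO.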

[15] = read-out: Vascular cell adhesion molecule 1 (VCAM1), VCAM1 (gene 7412); experiment: BSK_LPS_VCAM1: BioMAP Diversity Plus: LPS Assay for Vascular cell adhesion molecule 1 (VCAM1) Biomarker Activity (AID 2283086); conditions: primary human HUVEC with PBMC; actives raise or lower the signal
How it was run: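 Human umbilical vein endothelial cells co-cultured with PBMC and stimulated with LPS; VCAM-1 measured by ELISA 24 h after dosing. Bidirectional curve fitting against DMSO baseline; cytotoxicity tracked in parallel by SRB total-protein staining.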

[16] = read-out: CD38, CD38 (gene 952); experiment: BSK_SAg_CD38: BioMAP Diversity Plus: SAg Assay for CD38 Biomarker Activity (AID 2283087); conditions: primary human HUVEC with PBMC; actives raise or lower the signal
How it was run: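 Human HUVEC plus PBMC co-culture stimulated with superantigen; CD38 measured by ELISA 24 h after chemical dosing. Fluorescence read-out, bidirectional fit against DMSO; cytotoxicity tracked in parallel by SRB and Alamar Blue.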

[17] = read-out: CD40, CD40 (gene 958); experiment: BSK_SAg_CD40: BioMAP Diversity Plus: SAg Assay for CD40 Biomarker Activity (AID 2283088); conditions: primary human HUVEC with PBMC; actives raise or lower the signal
How it was run: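 HUVEC plus PBMC co-culture, superantigen-activated, with CD40 read by ELISA 24 h after dosing. Curves fitted in both directions against DMSO. Overt cytotoxicity checked by parallel SRB total-protein staining.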

[18] = read-out: CD69, CD69 (gene 969); experiment: BSK_SAg_CD69: BioMAP Diversity Plus: SAg Assay for CD69 Biomarker Activity (AID 2283089); conditions: primary human HUVEC with PBMC; actives raise or lower the signal;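 for AC50: cell surface CD69 protein quantified by ELISA with fluorescence detection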
How it was run: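 ELISA, fluorescence read-out: CD69 on human umbilical vein endothelial cell + PBMC co-culture, 24 h post-dosing. Gain or loss of signal fitted bidirectionally against DMSO baseline.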

[19] = read-out: Monocyte Chemoattractant Protein-1 (MCP1), CCL2 (gene 6347); experiment: BSK_SAg_MCP1: BioMAP Diversity Plus: SAg Assay for Monocyte Chemoattractant Protein-1 (MCP1) Biomarker Activity (AID 2283090); conditions: primary human HUVEC with PBMC; actives raise or lower the signal
How it was run: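 MCP-1 levels in the endothelial–PBMC SAg co-culture were quantified by ELISA at 24 h post-dosing; both increases and decreases versus DMSO scored. Cytotoxicity monitored by SRB total protein in parallel cultures.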

[20] = read-out: CD40, CD40 (gene 958); experiment: BSK_LPS_CD40: BioMAP Diversity Plus: LPS Assay for CD40 Biomarker Activity (AID 2283076); conditions: primary human HUVEC with PBMC; actives raise or lower the signal
How it was run: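 HUVEC plus PBMC co-culture stimulated with LPS; CD40 quantified by ELISA 24 h after compound dosing. Fitting was bidirectional relative to DMSO. SRB staining of parallel cultures flagged overt cytotoxicity.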

Measured: AC50

Chain of Tumor necrosis factor (Homo sapiens) (P01375 whole entry, looked up): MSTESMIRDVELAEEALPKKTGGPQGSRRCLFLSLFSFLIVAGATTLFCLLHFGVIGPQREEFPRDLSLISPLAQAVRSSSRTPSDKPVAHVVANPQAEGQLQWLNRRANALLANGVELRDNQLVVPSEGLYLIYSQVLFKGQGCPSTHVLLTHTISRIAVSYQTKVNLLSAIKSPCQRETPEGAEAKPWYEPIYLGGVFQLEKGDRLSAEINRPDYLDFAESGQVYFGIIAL
Chain of E-selectin (Homo sapiens) (P16581 whole entry, looked up): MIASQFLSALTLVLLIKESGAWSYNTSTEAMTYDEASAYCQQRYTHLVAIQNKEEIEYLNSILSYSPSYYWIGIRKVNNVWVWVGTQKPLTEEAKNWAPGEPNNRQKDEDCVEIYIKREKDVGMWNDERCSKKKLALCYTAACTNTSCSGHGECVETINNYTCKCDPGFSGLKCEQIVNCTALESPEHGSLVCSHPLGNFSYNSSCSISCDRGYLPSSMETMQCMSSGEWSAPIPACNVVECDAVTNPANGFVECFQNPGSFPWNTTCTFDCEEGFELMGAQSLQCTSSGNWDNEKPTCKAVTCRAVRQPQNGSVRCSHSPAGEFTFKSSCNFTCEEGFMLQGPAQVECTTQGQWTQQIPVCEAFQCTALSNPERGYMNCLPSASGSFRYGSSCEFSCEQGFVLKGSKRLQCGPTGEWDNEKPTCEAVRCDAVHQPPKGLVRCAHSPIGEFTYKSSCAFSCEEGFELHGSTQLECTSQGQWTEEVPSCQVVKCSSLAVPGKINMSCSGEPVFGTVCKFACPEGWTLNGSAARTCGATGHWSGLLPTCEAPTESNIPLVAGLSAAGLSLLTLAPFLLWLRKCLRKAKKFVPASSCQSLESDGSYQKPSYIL

CC1(C)[C@H](C=C(Cl)Cl)[C@H]1C(=O)OCc1cccc(Oc2ccccc2)c1
inactive: [1] | [2] | [3] | [4] | [5] | [6] | [7] | [8] | [9] | [10] | [11] | [12] | [13] | [14] | [15] | [16] | [17] | [18] | [19]

CC(C)Cc1ccc(C(C)C(=O)O)cc1 (stereo unspecified)
inactive: [1] | [2] | [3] | [4] | [5] | [6] | [7] | [8] | [9] | [10] | [12] | [13] | [14] | [15] | [16] | [17] | [18] | [19]
active: [11] 0.897 µM

C#C[C@]1(O)CC[C@H]2[C@@H]3CCc4cc(O)ccc4[C@H]3CC[C@@]21C
inactive: [1] | [2] | [3] | [4] | [5] | [6] | [11] | [12] | [13] | [14] | [16] | [17] | [18]
active: [7] 31.2 µM | [8] 9.58 µM | [9] 20 µM | [10] 6.83 µM | [15] 6.47 µM | [19] 5.56 µM

C[C@]12CC[C@@H]3c4ccc(O)cc4CC[C@H]3[C@@H]1CC[C@@H]2O
active: [8] 12 µM | [15] 16.5 µM | [16] 16.7 µM | [17] 15.8 µM | [18] 20 µM
inactive: [1] | [2] | [3] | [4] | [5] | [20] | [6] | [7] | [9] | [10] | [11] | [12] | [13] | [14]

c1ccc(Sc2ccccc2)cc1
inactive: [20] | [11] | [14] | [16]
active: [1] 27.8 µM | [2] 32 µM | [3] 32.8 µM | [4] 32.7 µM | [5] 33.1 µM | [6] 33.1 µM | [7] 20 µM | [8] 32.2 µM | [9] 33.8 µM | [10] 20 µM | [12] 35.6 µM | [13] 37 µM | [15] 31.6 µM | [17] 32.3 µM | [18] 29.7 µM | [19] 8 µM
